The structures appear in SMILES notation. The campaign covered roughly 13,000 compounds. About 3,200 (25%) showed an effect of 50% or more. The list shows a part of the results.

One may read the % Inhibition as the drop in the measured response relative to a control, in per cent.

The assay deals with P. falciparum stage V gametocytes. The arrangement: BacTiter-Glo ATP luminescence viability of purified stage V gametocytes in 384-well plates, per cent inhibition versus DMSO. The note with it: 48 h, 5 µM; inhibitor.
As for `O=C(/C=C/c1ccc(Cl)c(Cl)c1)NCCCCCN1CCC(NC(=O)c2ccc(F)cc2F)CC1` [TCMDC-135842], the “% Inhibition” value worked out at -11.69%. Next, `CC(=O)N/N=C/[C@H](CCc1ccccc1)NC(=O)[C@H](CC(C)C)NC(=O)c1cccc(OCCN2CCOCC2)c1` [TCMDC-135972]: 30.82%.

In the case of `COc1ccc(C2C(C(=O)Nc3cc(OC)c(OC)c(OC)c3)c3cc(OC)c(OC)cc3C(=O)N2C)cc1` (stereo not drawn) [TCMDC-125141], the “% Inhibition” value is recorded as 92.28%. Next, `O=C(Nc1ccccc1Cc1ccccc1)c1ccccc1[N+](=O)[O-]` [TCMDC-124438]: 42.41%; `O=C(NCC(c1ccc(C(F)(F)F)cc1)N1CCCC1)c1cc(-c2ccncc2)c(-c2cccc(O)c2)o1` (stereo not drawn) [TCMDC-135665]: 33.87%; `Cn1c(=N)n(CC(=O)N2CCc3ccc(Cl)cc3C2Cc2ccc(Cl)c(Cl)c2)c2ccccc21` (stereo not drawn) [TCMDC-138699]: 109.1%. Next, `Cc1cc(NCCCCCCCCNc2cc(C)nc3ccccc23)c2ccccc2n1` [TCMDC-137746]: 113.6%.

For `c1cc(CN2CCC(CCN3CCCCC3)CC2)cc(-c2csc(-c3nc4ccccc4[nH]3)c2)c1` [TCMDC-133919], the “% Inhibition” value is reported as 95.43%. In the case of `CCCCCOc1ccc(C(O)C(CN2CCCCC2)c2ccccc2)cc1` (stereo not drawn) [TCMDC-124165], the “% Inhibition” value was 1.137%. For the compound `COc1ccc(NC(=O)/C=C/c2ccccc2Cl)cc1OCCN1CCC(NC2CC2)CC1` [TCMDC-140756], the “% Inhibition” value turned out to be -32.57%. With `O=S(=O)(Nc1ccc(CCN2CCC(N3CCCCC3)CC2)cc1)c1ccccc1C(F)(F)F` [TCMDC-134080], the “% Inhibition” value amounted to 79.99%. Next, `COc1ccc(Br)cc1C1Nc2ccc3ccccc3c2C2=C1C(=O)CC(c1ccccc1)C2` (stereo not drawn) [TCMDC-125675]: 55.64%.

Turning to `CCc1ccc(-n2c(=O)c3cccnc3n2CC(=O)NC2CCCC2)cc1` [TCMDC-125158], the “% Inhibition” value was determined as -2.653%.

As to `CCCNC[C@@H](O)[C@H](Cc1ccccc1)NC(=O)c1cc(NCC)cc(N2CCCC2=O)c1` [TCMDC-138890], the “% Inhibition” value worked out at 18.6%. With `CN(c1cc(NC(=O)c2cccs2)ccn1)C1CCN(Cc2ccccc2)CC1` [TCMDC-135006] the figure was 1.42%. With `O=C(Nc1ccc2c(c1)CCN(C1CCC1)CC2)c1cn(-c2ccccc2)nc1-c1ccccc1` [TCMDC-136083] the figure was 54.47%. With `Cc1cc(NN=Cc2ccccc2F)c2ccccc2n1` [TCMDC-123982] the figure was -9.703%; with `O=C(O)C(F)(F)F.c1cc(-c2ccc(CNCc3ccsc3)cc2)cc(-c2nc3ccccc3[nH]2)c1` [TCMDC-132563], -10.09%; with `Cl.OCCNc1nc(Nc2ccccc2)nc2ccccc12` [TCMDC-123749], 91.01%. For `Cc1onc(-c2ccccc2)c1-c1nc(NCc2ccccc2Cl)no1` [TCMDC-134205], the “% Inhibition” value is recorded as -12.6%. Next, `CON=C1CCC(Cn2ccnc2)(c2ccc(Cl)cc2Cl)CC1` (stereo not drawn) [TCMDC-132070]: -6.365%; `Cc1[nH]c2ccccc2c1C1=CCN(CCCCC2(C)C(=O)Nc3ccccc32)CC1` (stereo not drawn) [TCMDC-140740]: -83.27%; `COCC(C)n1c(SCC(=O)Nc2cc(C(F)(F)F)ccc2Cl)nc2ccccc2c1=O` (stereo not drawn) [TCMDC-125436]: 2.32%. With `N#Cc1ccc(-c2ccc(C(=O)NCC3CCN(CCN4CCC(c5ccc6c(c5OCC(N)=O)CCCC6)CC4)CC3)cc2)cc1` [TCMDC-134563] the figure was 103.8%; with `Cc1cccc2nc(-c3cccc(-c4ccc(CNCCCN5CCCC5=O)cc4)c3)[nH]c12.O=C(O)C(F)(F)F` [TCMDC-132753], 7.956%. Next, `O=C(/C=C/c1ccc(Cl)c(Cl)c1)NCCCCCN1CCC(NC(=O)Nc2ccc(Cl)c(C(F)(F)F)c2)CC1` [TCMDC-135730]: 1.176%; `OCC1CCN(Cc2ccc(-c3cccc(-c4nc5ccccc5[nH]4)c3)cc2)CC1` [TCMDC-132552]: 86.93%. Turning to `Cc1ccc(CNc2cc(C(F)(F)F)nc(-c3ccc(S(C)(=O)=O)cc3)n2)cc1` [TCMDC-138598], the “% Inhibition” value was 20.79%. With `O=C(N[C@@H](Cc1ccccc1)C(=O)NC1CCCc2ccccc21)c1ccc(O)c(-c2cccc(C(F)(F)F)c2)c1` (stereo partly drawn) [TCMDC-140820] the figure was 23.49%; with `Cc1cccc(Cl)c1S(=O)(=O)N1CCCCC(c2ccc(C(F)(F)F)cc2)=N1` [TCMDC-134535], 25.02%. Next, `COc1ccc(C(=O)Nc2cc(Br)c3c(c2)CNCC3)cc1C(F)(F)F` [TCMDC-139728]: 19.24%; `O=S(=O)(c1ccccc1C(F)(F)F)C1CC2CCC(C1)N2S(=O)(=O)c1ccc(Cl)c(C(F)(F)F)c1` (stereo not drawn) [TCMDC-134268]: 33.38%; `Cc1cnn(-c2cccc(C(=O)NC3CCC(CCN4CCc5ccc(C#N)cc5CC4)CC3)c2)c1` (stereo not drawn) [TCMDC-139818]: -20.34%.

As for `O=C(Nc1ccccc1)Nc1cccc(-c2cccc(-c3nc4ccc(F)cc4[nH]3)c2)c1` [TCMDC-133154], the “% Inhibition” value stood at -14.02%.

As for `Cc1ccccc1C1CCN(c2ccc(C(=O)Nc3ccccc3)cn2)CC1` [TCMDC-134584], the “% Inhibition” value is recorded as 3.597%. Next, `CC(=O)c1c(Cc2cccc(C(F)(F)F)c2)c[nH]c1C` [TCMDC-124434]: -10.65%. In the case of `COc1cc(OC)cc(-c2nn(-c3ccc([N+](=O)[O-])cc3C#N)c(=S)n2CC2CCCO2)c1` (stereo not drawn) [TCMDC-134716], the “% Inhibition” value is 96.39%. Next, `COC(=O)C(C)(C)Cc1c(SC(C)(C)C)c2cc(C(C)C)ccc2n1Cc1ccc(Cl)cc1` [TCMDC-131973]: 5.735%; `c1cnc2ccc(NCc3ccc(-c4ccc(CNC5CCCC5)cc4)cc3)cc2c1` [TCMDC-140727]: 45.47%; `COc1ccc(N2CCN(CCCOc3ccc(NC(=O)c4cc(Cl)cc(Cl)c4)cc3)CC2)c(OC)c1` [TCMDC-138225]: -23.18%. As for `CCCCCC(=O)NCC(NCCCNc1cc(=O)c2ccccc2[nH]1)c1cc(Br)cc(Br)c1` (stereo not drawn) [TCMDC-140316], the “% Inhibition” value is 24.17%.

With `CS(=O)(=O)N(c1cccc(F)c1)c1cc(C(=O)N[C@@H](Cc2ccccc2)[C@H](O)CNCc2cccc(C(F)(F)F)c2)cc(N2CCCC2=O)c1` [TCMDC-138921], the “% Inhibition” value is given as -9.659%.

On to `COc1ccc2nccc([C@@H](O)CN3CCC(NC(=O)/C(=C/c4ccccc4)c4ccc(-c5ccccc5)cc4)CC3)c2c1` [TCMDC-141115], for which the “% Inhibition” value was 0.831%. Next, `COc1ccc2nccc([C@@H](O)CN3CCC(NC(=O)c4ccc(OC)c(N)c4)CC3)c2c1` [TCMDC-140772]: 8.441%.

In the case of `CCc1ccc(CN2CCC(CNC(=O)c3cc(-c4ccccc4Cl)cs3)C2)cc1` (stereo not drawn) [TCMDC-134433], the “% Inhibition” value is 74.35%. `CC1(C)N=C(N)N=C(N)N1OCCCOc1ccc([N+](=O)[O-])cc1` [TCMDC-131610]: the “% Inhibition” value amounted to 2.796%.

Regarding `CN1CCCC(CN2CCN(Cc3cccc(-c4ccc(-c5nc6ccccc6[nH]5)cc4)c3)CC2)C1` (stereo not drawn) [TCMDC-133888], the “% Inhibition” value was 60.97%.

`O=C(/C=C/c1ccc(Cl)c(Cl)c1)NC1CCC(CN2CCC(c3nc4ccccc4s3)CC2)CC1` (stereo not drawn) [TCMDC-140215]: the “% Inhibition” value is listed as 29.32%. As to `O=C(CN1CCN(S(=O)(=O)C=Cc2ccccc2)CC1)Nc1cc(C(F)(F)F)ccc1Cl` [TCMDC-124538], the “% Inhibition” value is -9.823%.

For `CCN(CC)CCCN(C(=O)c1cc2c(C)nn(-c3ccccc3)c2s1)c1nc(-c2ccc(OC)cc2)cs1` [TCMDC-125429], the “% Inhibition” value is 17.92%.

As to `Cc1cc(N[C@@H](Cc2ccccc2)C(=O)NCc2cccs2)nc(NCC2CCCCC2)n1` [TCMDC-134930], the “% Inhibition” value was determined as -30.67%. On to `CC1CCCC(NC(=O)CCOc2ccccc2)C1` (stereo not drawn) [TCMDC-139363], for which the “% Inhibition” value is listed as 13.69%. As for `CCCc1cc(Cc2cnc(N)nc2N)cc(CCC)c1OC` [TCMDC-137694], the “% Inhibition” value amounted to -10.37%. Next, `CN1CCN(CC(=O)Nc2cccc(-c3cccc(-c4nc5ccc(C(F)(F)F)cc5[nH]4)c3)c2)CC1` [TCMDC-136980]: 78.77%; `O=C(Nc1cccc(C2=NCCCN2)c1)Nc1cccc(C2=NCCCN2)c1` [TCMDC-137203]: -4.824%. In the case of `Cc1nnc2c(NC(=O)NC3CCCC3)cc3cc(-c4ccc(CN5CCCCC5)cc4)ccc3n12` [TCMDC-136711], the “% Inhibition” value was 3.866%.

As to `O=c1cc(NC[C@H]2CCC[C@@H]2NCc2cc(Br)cc(Br)c2)[nH]c2ccccc12` [TCMDC-139655], the “% Inhibition” value was determined as -0.8474%. As for `Cc1ccc(CNC(=O)[C@H](CC(C)C)Nc2cc(C)nc(Nc3ccccc3)n2)cc1` [TCMDC-134740], the “% Inhibition” value is given as 5.216%. With `C=CCn1c(=N)c(C(=O)NCc2ccc(F)cc2)cc2c(=O)n3cccc(C)c3nc21` [TCMDC-125128] the figure was 82.89%.

As for `CC(C)(CNCCOc1ccc(Cl)cc1)c1nc(-c2ccc(Cl)c(O)c2)c(-c2ccnc(N)n2)[nH]1` [TCMDC-141161], the “% Inhibition” value is 36.73%. With `COc1ccc2nccc([C@@H](O)CN3CCC(NCCOc4cc(F)cc(F)c4)CC3)c2c1` [TCMDC-140510] the figure was 10.94%; with `COC(=O)c1c(NC(=O)c2cccc(C(F)(F)F)c2)sc2c1CCN(Cc1ccccc1)C2` [TCMDC-125828], -72.37%; with `CN(C)CCCOc1ccc(CNCC(C)(C)c2nc(-c3ccc(Cl)c(O)c3)c(-c3ccncc3)[nH]2)cc1` [TCMDC-140650], 71.95%. With `OC1CCCN(Cc2cccc(-c3ccc(-c4nc5ccc(C(F)(F)F)cc5[nH]4)cc3)c2)C1` (stereo not drawn) [TCMDC-133814] the figure was -59.43%.

As for `CCCc1ccc2c(c1O)CCC(N(CCC)CCC)C2` (stereo not drawn) [TCMDC-138031], the “% Inhibition” value stood at -27.54%. Next, `COc1ccc(CNCCc2cccs2)cc1-c1ccc(S(=O)(=O)NCCN2CCCC2)cc1` [TCMDC-132475]: 76.8%. With `O=C(CNC1CCCCC1)Nc1cccc(C(=O)Nc2cccc(C(F)(F)F)c2)c1` [TCMDC-123711] the figure was 29.34%; with `CC(=O)Oc1c(Cl)c(C)nc(C)c1-c1ccc(Oc2ccc(Cl)cc2)cc1` [TCMDC-137381], 75.31%; with `O=C(Nc1cccc(-c2ccc(-c3nc4ccc(C(F)(F)F)cc4[nH]3)cc2)c1)c1cccnc1` [TCMDC-136930], 51.27%. Take `Cc1[nH]c2c(C)cc(NS(C)(=O)=O)cc2c1C1CCN(CC2CCN(C(=O)/C=C/c3ccc(Cl)c(Cl)c3)CC2)CC1` [TCMDC-140173]: the “% Inhibition” value was -57.53%.

With `Cc1[nH]nc2cc(Nc3nccc(Nc4ccc(Oc5ccccc5)cc4)n3)ccc12` [TCMDC-138573], the “% Inhibition” value is 32.4%. For `N#Cc1cncc(-c2nc3c(N4CCN(c5cnccn5)CC4)cccc3n2CCNCc2ccccc2)c1` [TCMDC-133413], the “% Inhibition” value is on record as -21.4%. Next, `CC1CN(c2cccc3c2nc(-c2cncc(C#N)c2)n3CCNCc2ccccc2)CC(C)O1` (stereo not drawn) [TCMDC-133411]: 66.36%. With `CC(C)n1ncc2c(C(=O)N3CCCc4ccccc43)cc(-c3ccccc3)nc21` [TCMDC-125456] the figure was 70.11%; with `Cc1cc(N)c2cc(NC(=O)/C=C/c3ccc([N+](=O)[O-])cc3)ccc2n1` [TCMDC-139335], 102.5%.

The values are drawn from article PMC4552634, “A New Set of Chemical Starting Points with Plasmodium falciparum Transmission-Blocking Potential for Antimalarial Drug Discovery” (PLoS ONE, 2015).
